Assay results from PubChem BioAssay (NCI).
About 79,000 compounds went through this panel and 15% of them were active in at least one assay; those are over-represented in the sample as a whole. Calls of active or inactive are those of the source. Rule as the data show it: active = growth inhibition above about 70%; inactive = the rest.

Legend:
[1] = NCI Yeast Anticancer Drug Screen. Data for the rad52 strain (AID 147);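 also: 0% = growth of vehicle-treated control cultures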; details: S. cerevisiae rad52 mutant growth inhibition, active compounds read high
Summary of the method: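 DNA repair-defective yeast; compound exposure; growth scored against vehicle controls.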

[2] = NCI Yeast Anticancer Drug Screen. Data for the wt1 strain (AID 149);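 also: 0% = growth of vehicle-treated wt1 cultures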; details: S. cerevisiae wt1 strain (SPY 50644) growth inhibition, active compounds read high
Summary of the method: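 Each compound is tested on wt1 yeast and the loss of growth versus vehicle gives the inhibition value.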

[3] = NCI Yeast Anticancer Drug Screen. Data for the rad50EPP+ strain (AID 151);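 also: 0% = growth of vehicle-treated control cultures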; details: S. cerevisiae rad50 mutant strain, active compounds read high
Summary of the method: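 rad50EPP+ yeast treated with test compounds. Readout: growth vs vehicle control.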

[4] = NCI Yeast Anticancer Drug Screen. Data for the mgt1 strain (AID 153); details: S. cerevisiae mgt1 mutant growth inhibition, active compounds read high
Summary of the method: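 Growth inhibition relative to vehicle controls was scored for the mgt1 yeast strain after compound exposure.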

[5] = NCI Yeast Anticancer Drug Screen. Data for the rad50 strain (AID 155);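 also: 0% = growth of vehicle-only cultures of the same strain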; details: S. cerevisiae rad50 strain growth inhibition, active compounds read high
Summary of the method: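 Vehicle-treated cultures provide the reference for the growth inhibition reported for compound-exposed, repair-deficient yeast.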

[6] = NCI Yeast Anticancer Drug Screen. Data for the mec2-1 strain (AID 157); details: S. cerevisiae mec2-1 strain, active compounds read high
Summary of the method: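 Growth inhibition is read against vehicle-treated controls after compound exposure of the mec2-1 yeast strain, which is defective in DNA damage repair or cell cycle control.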

[7] = NCI Yeast Anticancer Drug Screen. Data for the rad14 strain (AID 159);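 also: 0% = growth of vehicle-treated control cultures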; details: S. cerevisiae rad14 strain growth inhibition, active compounds read high
Summary of the method: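 Inhibition of growth is reported for a repair-deficient yeast mutant following compound treatment, calculated relative to cultures that received vehicle.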

[8] = NCI Yeast Anticancer Drug Screen. Data for the sgs1 mgt1 strain (AID 161);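 also: 0% = growth of cultures given vehicle only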; details: S. cerevisiae sgs1 mgt1 strain, active compounds read high
Summary of the method: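 Growth of a repair-deficient yeast mutant was monitored after compound treatment and expressed as inhibition relative to vehicle-treated cultures.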

[9] = NCI Yeast Anticancer Drug Screen. Data for the CLN2oe strain (AID 163);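 also: 0% = growth of vehicle-only control cultures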; details: S. cerevisiae CLN2oe strain, active compounds read high
Summary of the method: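 Compound-treated yeast; growth vs vehicle ctrl = % inhibition. Genetically altered strain (cell-cycle control).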

[10] = NCI Yeast Anticancer Drug Screen. Data for the cln2 rad14 strain (AID 165);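 also: 0% = growth equal to vehicle treated cultures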; details: S. cerevisiae cln2 rad14 strain, active compounds read high
Summary of the method: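 Growth inhibition, relative to vehicle-treated controls, is the read-out. The test organism is a yeast strain with defined genetic alterations, cln2 rad14.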

[11] = NCI Yeast Anticancer Drug Screen. Data for the bub3 strain (AID 167); details: S. cerevisiae bub3 mutant strain, active compounds read high
Summary of the method: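 Mutant yeast screening strain plus compound; vehicle-treated cultures serve as the 0% inhibition reference.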

[12] = NCI Yeast Anticancer Drug Screen. Data for the wt2 strain (AID 169); details: S. cerevisiae wt2 strain growth inhibition, active compounds read high
Summary of the method: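 Compound exposure of yeast; growth compared with vehicle controls; inhibition reported.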

[13] = NCI Yeast Anticancer Drug Screen. Data for the mlh1 strain (AID 171);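 also: 0% = growth of vehicle-treated control cultures of the same strain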; details: S. cerevisiae mlh1 strain growth inhibition, active compounds read high
Summary of the method: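 Compounds are applied to a genetically altered yeast strain, and its growth is compared with that of vehicle-treated cultures to give percent inhibition.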

[14] = NCI Yeast Anticancer Drug Screen. Data for the sgs1 strain (AID 173);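 also: 0% = growth of vehicle-only control cultures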; details: S. cerevisiae sgs1 mutant, active compounds read high
Summary of the method: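 Compounds applied to genetically altered yeast; growth compared with vehicle-treated cultures to give % inhibition.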

[15] = NCI Yeast Anticancer Drug Screen. Data for the mlh1 rad18 strain (AID 175); details: S. cerevisiae mlh1 rad18 strain growth inhibition, active compounds read high
Summary of the method: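 Cells of a genetically altered yeast strain, deficient in DNA damage repair, were treated with compound. Their growth was then compared with that of vehicle-treated cultures to give inhibition.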

[16] = NCI Yeast Anticancer Drug Screen. Data for the rad18 strain (AID 177); details: S. cerevisiae rad18 mutant growth inhibition, active compounds read high
Summary of the method: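 Compounds are applied to a repair-deficient yeast strain, and growth is compared with that of vehicle-treated cultures to give percent inhibition.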

[17] = at 5.0 µM (retest, dose inferred, filed as 0.5)
[18] = at 50.0 µM (retest, dose inferred, filed as 5.0)

Measured: growth inhibition

Brc1ccc(-c2cc3c(cc2C2SCCS2)OCO3)cc1
inactive: [1]; at 1.2 µM -21% | [1]; at 3.7 µM -21% | [1]; at 11.0 µM -16% | [1]; at 33.0 µM 8% | [1]; at 100.0 µM 27% | [2]; at 1.2 µM -24% | [2]; at 3.7 µM -17% | [2]; at 11.0 µM -26% | [2]; at 33.0 µM -14% | [2]; at 100.0 µM -7% | [3]; at 1.2 µM -4% | [3]; at 3.7 µM -10% | [3]; at 11.0 µM 9% | [3]; at 33.0 µM 29% | [3]; at 100.0 µM 51% | [4]; at 1.2 µM -52% | [4]; at 3.7 µM -45% | [4]; at 11.0 µM -36% | [4]; at 33.0 µM -6% | [4]; at 100.0 µM 50% | [5]; at 1.2 µM -23% | [5]; at 3.7 µM -13% | [5]; [17] -19% | [5]; at 11.0 µM -13% | [5]; at 33.0 µM 14% | [5]; [18] 48% | [5]; at 50.0 µM 63.8% | [5]; at 100.0 µM 30% | [6]; at 1.2 µM -29% | [6]; at 3.7 µM -29% | [6]; [17] -57% | [6]; at 11.0 µM -31% | [6]; at 33.0 µM -27% | [6]; [18] 11% | [6]; at 50.0 µM 22.2% | [6]; at 100.0 µM -15% | [7]; at 1.2 µM -35% | [7]; at 3.7 µM -24% | [7]; at 11.0 µM -30% | [7]; at 33.0 µM -7% | [7]; at 100.0 µM 25% | [8]; [17] -18% | [8]; at 50.0 µM 66.6% | [9]; at 1.2 µM -18% | [9]; at 3.7 µM -25% | [9]; at 11.0 µM -28% | [9]; at 33.0 µM -10% | [9]; at 100.0 µM 13% | [10]; [17] 9% | [10]; [18] 32% | [10]; at 50.0 µM 21.1% | [11]; at 1.2 µM -16% | [11]; at 3.7 µM -8% | [11]; [17] 5% | [11]; at 11.0 µM -15% | [11]; at 33.0 µM 2% | [11]; at 50.0 µM 44.9% | [11]; at 100.0 µM 22% | [12]; at 1.2 µM -1% | [12]; at 3.7 µM -11% | [12]; at 11.0 µM -15% | [12]; at 33.0 µM 13% | [12]; at 100.0 µM 43% | [13]; at 1.2 µM -24% | [13]; at 3.7 µM -23% | [13]; at 11.0 µM -28% | [13]; at 33.0 µM 18% | [13]; at 100.0 µM 63% | [14]; at 1.2 µM 3% | [14]; at 3.7 µM 9% | [14]; at 11.0 µM 5% | [14]; at 33.0 µM 52% | [15]; [17] -8% | [15]; at 50.0 µM 33.5%
active: [8]; [18] 70% | [11]; [18] 74% | [14]; at 100.0 µM 76% | [15]; [18] 76%

CCCS(=O)(=O)Nc1ccc(Nc2c3ccccc3nc3ccccc23)c(OC)c1
inactive: [1]; at 1.2 µM 20% | [1]; at 3.7 µM 64% | [2]; at 1.2 µM -70% | [2]; at 3.7 µM -55% | [2]; at 11.0 µM -64% | [2]; at 33.0 µM -35% | [2]; at 100.0 µM 66% | [3]; at 1.2 µM -32% | [3]; at 3.7 µM -21% | [3]; at 11.0 µM -20% | [3]; at 33.0 µM 16% | [3]; at 100.0 µM 69% | [4]; at 1.2 µM -21% | [4]; at 3.7 µM -64% | [4]; at 11.0 µM -52% | [4]; at 33.0 µM -10% | [5]; at 1.2 µM 14% | [5]; at 3.7 µM 59% | [5]; at 50.0 µM 7.1% | [6]; at 1.2 µM -59% | [6]; at 3.7 µM -88% | [6]; [17] 2% | [6]; at 11.0 µM -60% | [6]; at 33.0 µM 33% | [6]; at 50.0 µM 12.8% | [7]; at 1.2 µM -62% | [7]; at 3.7 µM -61% | [7]; at 11.0 µM -43% | [7]; at 33.0 µM -16% | [7]; at 100.0 µM 66% | [8]; [17] 36% | [9]; at 1.2 µM -9% | [9]; at 3.7 µM -14% | [9]; at 11.0 µM -11% | [9]; at 33.0 µM 21% | [9]; at 100.0 µM 67% | [10]; [17] 34% | [10]; at 50.0 µM 52% | [11]; at 1.2 µM -67% | [11]; at 3.7 µM -49% | [11]; [17] 40% | [11]; at 11.0 µM -45% | [11]; at 33.0 µM -16% | [11]; at 50.0 µM 37.6% | [11]; at 100.0 µM 65% | [12]; at 1.2 µM -37% | [12]; at 3.7 µM -40% | [12]; at 11.0 µM -41% | [12]; at 33.0 µM -10% | [12]; at 100.0 µM 69% | [13]; at 1.2 µM -85% | [13]; at 3.7 µM -74% | [13]; at 11.0 µM -45% | [13]; at 33.0 µM 9% | [14]; at 1.2 µM -45% | [14]; at 3.7 µM -47% | [14]; at 11.0 µM -41% | [14]; at 33.0 µM 7% | [15]; [17] 66% | [15]; at 50.0 µM 29.4% | [16]; at 1.2 µM -58% | [16]; at 3.7 µM -63% | [16]; at 11.0 µM -43% | [16]; at 33.0 µM -10%
active: [1]; at 11.0 µM 82% | [1]; at 33.0 µM 87% | [1]; at 100.0 µM 93% | [4]; at 100.0 µM 73% | [5]; [17] 79% | [5]; at 11.0 µM 84% | [5]; at 33.0 µM 90% | [5]; [18] 98% | [5]; at 100.0 µM 91% | [6]; [18] 99% | [6]; at 100.0 µM 85% | [8]; [18] 99% | [8]; at 50.0 µM 82.8% | [10]; [18] 98% | [11]; [18] 98% | [13]; at 100.0 µM 74% | [14]; at 100.0 µM 77% | [15]; [18] 98% | [16]; at 100.0 µM 75%
